Measurements: the supplement of paper PMC10849652
Of roughly 8,800 targets only a part is listed; those with a hit were picked by preference. About 0.5% of all pairs of compound and target were hits. A number with no mark means an inactive call.

What was measured:
Experiment in all cases: log2 fold change, soluble protein after heating vs DMSO (PISA); higher = thermal stabilisation; K562 lysate, 10 uM; active = over 0.2 and 3.5 SD of the protein, either way, in both replicates (recomputed)
nilotinib = compound: Cc1cn(-c2cc(NC(=O)c3ccc(C)c(Nc4nccc(-c5cccnc5)n4)c3)cc(C(F)(F)F)c2)cn1 [nilotinib]
Summary of the method: (§1)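 Quantification was by TMTpro 16plex LC-MS/MS with equalised channel sums, applied to the supernatant after 21,000xg for 90 min. Samples were crude K562 extract at 1 mg/mL protein in PBS pH 7.4 with 1 mM MgCl2, treated with 10 μM compound for 30 min, heated for 3 min across 48°C-58°C, pooled and brought to 0.5% NP-40 at 4°C. Values are log-two fold changes in thermal stability relative to solvent controls, from duplicates.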

[1] = compound: Cc1nc(Nc2n[nH]c3c2CN(C(=O)N[C@H](CN(C)C)c2ccccc2)C3(C)C)c2sccc2n1
Summary of the method: as §1

dasatinib = compound: Cc1nc(Nc2ncc(C(=O)Nc3c(C)cccc3Cl)s2)cc(N2CCN(CCO)CC2)n1 [dasatinib]
Summary of the method: as §1

[2] = compound: Cc1ncc(-c2ccnc(Nc3ccc(S(C)(=O)=O)cc3)n2)n1C(C)C
Summary of the method: as §1

[3] = compound: Cn1cc(-c2ccc3c(c2)CCN3C(=O)Cc2cccc(C(F)(F)F)c2)c2c(N)ncnc21
Summary of the method: as §1

quisinostat = compound: Cn1cc(CNCC2CCN(c3ncc(C(=O)NO)cn3)CC2)c2ccccc21 [quisinostat]
Summary of the method: as §1

tipifarnib = compound: Cn1cncc1[C@@](N)(c1ccc(Cl)cc1)c1ccc2c(c1)c(-c1cccc(Cl)c1)cc(=O)n2C [tipifarnib]
Summary of the method: as §1

[4] = compound: NC(=O)Nc1cc(-c2cccc(F)c2)sc1C(=O)N[C@H]1CCCNC1
Summary of the method: as §1

[5] = compound: NC(=O)c1cnc(N[C@@H]2CCCC[C@@H]2N)nc1Nc1cccc(-n2nccn2)c1
Summary of the method: as §1

[6] = compound: NC1(c2ccc(-c3nc4ccn5c(=O)[nH]nc5c4cc3-c3ccccc3)cc2)CCC1
Summary of the method: as §1

[7] = compound: NCC(=O)Nc1ccc(-n2nc(C(F)(F)F)cc2-c2ccc3c(ccc4ccccc43)c2)cc1
Summary of the method: as §1

vorinostat = compound: O=C(CCCCCCC(=O)Nc1ccccc1)NO [vorinostat]
Summary of the method: as §1

silmitasertib = compound: O=C(O)c1ccc2c(c1)nc(Nc1cccc(Cl)c1)c1ccncc12 [silmitasertib]
Summary of the method: as §1

[8] = compound: O=C1NC(=O)C(c2cnc3ccccn23)=C1c1cn2c3c(cc(F)cc13)CN(C(=O)N1CCCCC1)CC2
Summary of the method: as §1

entospletinib = compound: c1cn2cc(-c3ccc4cn[nH]c4c3)nc(Nc3ccc(N4CCOCC4)cc3)c2n1 [entospletinib]
Summary of the method: as §1

Chain of UniProt P06493 (P06493 whole entry, looked up): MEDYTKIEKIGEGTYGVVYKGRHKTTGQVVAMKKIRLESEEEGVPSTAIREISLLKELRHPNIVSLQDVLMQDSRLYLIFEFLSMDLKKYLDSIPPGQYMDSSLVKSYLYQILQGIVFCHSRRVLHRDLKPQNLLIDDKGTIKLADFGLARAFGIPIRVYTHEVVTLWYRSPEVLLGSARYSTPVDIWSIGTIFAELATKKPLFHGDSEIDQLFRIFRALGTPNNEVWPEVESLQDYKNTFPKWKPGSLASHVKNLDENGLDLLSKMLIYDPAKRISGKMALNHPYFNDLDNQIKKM
Chain of UniProt P30281 (P30281 whole entry, looked up): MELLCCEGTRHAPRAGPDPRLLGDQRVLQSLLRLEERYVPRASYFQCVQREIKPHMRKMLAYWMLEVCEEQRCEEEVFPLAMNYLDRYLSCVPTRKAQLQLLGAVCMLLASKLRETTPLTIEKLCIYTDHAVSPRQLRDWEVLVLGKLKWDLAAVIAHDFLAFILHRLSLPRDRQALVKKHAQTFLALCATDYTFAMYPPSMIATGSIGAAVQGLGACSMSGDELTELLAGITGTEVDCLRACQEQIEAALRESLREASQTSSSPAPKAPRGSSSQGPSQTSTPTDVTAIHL
Chain of UniProt Q53HL2 (Q53HL2 whole entry, looked up): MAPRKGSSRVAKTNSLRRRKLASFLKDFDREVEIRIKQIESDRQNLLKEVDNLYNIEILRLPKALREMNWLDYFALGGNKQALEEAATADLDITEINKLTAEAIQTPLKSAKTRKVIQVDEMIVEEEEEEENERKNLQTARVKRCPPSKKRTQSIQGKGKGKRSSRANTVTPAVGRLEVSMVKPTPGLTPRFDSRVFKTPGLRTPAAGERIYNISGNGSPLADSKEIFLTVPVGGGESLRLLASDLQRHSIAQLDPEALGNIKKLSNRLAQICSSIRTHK
Chain of UniProt Q8NBU5 (Q8NBU5 whole entry, looked up): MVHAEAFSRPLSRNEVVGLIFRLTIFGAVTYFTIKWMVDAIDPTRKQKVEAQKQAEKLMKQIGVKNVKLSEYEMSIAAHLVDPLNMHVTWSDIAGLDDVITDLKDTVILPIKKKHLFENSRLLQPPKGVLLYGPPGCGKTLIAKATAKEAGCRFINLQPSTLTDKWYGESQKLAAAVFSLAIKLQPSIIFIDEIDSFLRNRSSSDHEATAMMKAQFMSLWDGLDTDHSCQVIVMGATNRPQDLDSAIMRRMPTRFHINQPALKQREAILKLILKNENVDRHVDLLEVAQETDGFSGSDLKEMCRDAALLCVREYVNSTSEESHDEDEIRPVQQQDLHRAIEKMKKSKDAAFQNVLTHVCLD
Chain of UniProt O94986 (O94986 whole entry, looked up): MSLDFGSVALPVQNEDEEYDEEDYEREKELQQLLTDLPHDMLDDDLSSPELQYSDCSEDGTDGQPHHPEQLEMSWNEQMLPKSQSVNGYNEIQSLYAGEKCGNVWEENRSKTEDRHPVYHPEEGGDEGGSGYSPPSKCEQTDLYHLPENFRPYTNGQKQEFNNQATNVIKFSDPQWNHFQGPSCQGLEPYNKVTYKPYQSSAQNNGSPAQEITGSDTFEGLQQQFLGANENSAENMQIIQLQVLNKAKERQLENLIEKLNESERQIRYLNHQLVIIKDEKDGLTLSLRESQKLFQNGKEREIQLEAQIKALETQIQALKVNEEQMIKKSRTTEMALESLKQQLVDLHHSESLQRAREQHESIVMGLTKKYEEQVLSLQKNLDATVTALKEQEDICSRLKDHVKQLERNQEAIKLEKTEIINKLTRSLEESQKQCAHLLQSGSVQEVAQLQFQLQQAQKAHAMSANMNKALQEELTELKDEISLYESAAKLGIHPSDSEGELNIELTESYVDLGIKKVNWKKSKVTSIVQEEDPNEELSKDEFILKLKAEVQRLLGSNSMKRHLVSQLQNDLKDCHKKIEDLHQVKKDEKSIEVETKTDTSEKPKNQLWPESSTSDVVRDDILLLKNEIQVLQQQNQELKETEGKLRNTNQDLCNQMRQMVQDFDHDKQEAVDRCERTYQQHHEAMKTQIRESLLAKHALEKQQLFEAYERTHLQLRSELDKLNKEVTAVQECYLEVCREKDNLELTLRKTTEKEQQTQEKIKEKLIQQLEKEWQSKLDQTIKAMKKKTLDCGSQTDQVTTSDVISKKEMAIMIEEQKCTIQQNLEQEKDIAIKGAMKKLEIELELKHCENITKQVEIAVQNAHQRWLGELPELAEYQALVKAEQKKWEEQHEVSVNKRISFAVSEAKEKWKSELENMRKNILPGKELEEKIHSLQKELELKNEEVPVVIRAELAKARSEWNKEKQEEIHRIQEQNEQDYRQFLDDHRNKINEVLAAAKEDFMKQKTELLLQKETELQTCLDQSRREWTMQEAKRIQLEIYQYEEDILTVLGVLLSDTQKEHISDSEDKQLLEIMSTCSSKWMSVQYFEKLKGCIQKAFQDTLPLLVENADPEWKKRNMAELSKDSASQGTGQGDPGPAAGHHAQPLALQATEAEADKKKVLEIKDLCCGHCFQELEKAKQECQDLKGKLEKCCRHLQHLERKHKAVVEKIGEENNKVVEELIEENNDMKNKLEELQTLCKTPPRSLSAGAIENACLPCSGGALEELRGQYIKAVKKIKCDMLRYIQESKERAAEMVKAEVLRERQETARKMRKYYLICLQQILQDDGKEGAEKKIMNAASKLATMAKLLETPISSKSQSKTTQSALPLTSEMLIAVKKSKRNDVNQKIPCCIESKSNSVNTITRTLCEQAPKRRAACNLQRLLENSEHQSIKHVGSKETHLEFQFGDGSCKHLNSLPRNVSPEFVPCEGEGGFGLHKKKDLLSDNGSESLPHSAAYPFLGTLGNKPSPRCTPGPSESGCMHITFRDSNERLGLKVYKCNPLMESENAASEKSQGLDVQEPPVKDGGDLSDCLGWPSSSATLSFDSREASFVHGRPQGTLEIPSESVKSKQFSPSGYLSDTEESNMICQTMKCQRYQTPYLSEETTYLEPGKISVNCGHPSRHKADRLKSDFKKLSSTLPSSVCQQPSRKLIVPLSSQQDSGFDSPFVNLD
Chain of UniProt Q6ZRI6 (Q6ZRI6 whole entry, looked up): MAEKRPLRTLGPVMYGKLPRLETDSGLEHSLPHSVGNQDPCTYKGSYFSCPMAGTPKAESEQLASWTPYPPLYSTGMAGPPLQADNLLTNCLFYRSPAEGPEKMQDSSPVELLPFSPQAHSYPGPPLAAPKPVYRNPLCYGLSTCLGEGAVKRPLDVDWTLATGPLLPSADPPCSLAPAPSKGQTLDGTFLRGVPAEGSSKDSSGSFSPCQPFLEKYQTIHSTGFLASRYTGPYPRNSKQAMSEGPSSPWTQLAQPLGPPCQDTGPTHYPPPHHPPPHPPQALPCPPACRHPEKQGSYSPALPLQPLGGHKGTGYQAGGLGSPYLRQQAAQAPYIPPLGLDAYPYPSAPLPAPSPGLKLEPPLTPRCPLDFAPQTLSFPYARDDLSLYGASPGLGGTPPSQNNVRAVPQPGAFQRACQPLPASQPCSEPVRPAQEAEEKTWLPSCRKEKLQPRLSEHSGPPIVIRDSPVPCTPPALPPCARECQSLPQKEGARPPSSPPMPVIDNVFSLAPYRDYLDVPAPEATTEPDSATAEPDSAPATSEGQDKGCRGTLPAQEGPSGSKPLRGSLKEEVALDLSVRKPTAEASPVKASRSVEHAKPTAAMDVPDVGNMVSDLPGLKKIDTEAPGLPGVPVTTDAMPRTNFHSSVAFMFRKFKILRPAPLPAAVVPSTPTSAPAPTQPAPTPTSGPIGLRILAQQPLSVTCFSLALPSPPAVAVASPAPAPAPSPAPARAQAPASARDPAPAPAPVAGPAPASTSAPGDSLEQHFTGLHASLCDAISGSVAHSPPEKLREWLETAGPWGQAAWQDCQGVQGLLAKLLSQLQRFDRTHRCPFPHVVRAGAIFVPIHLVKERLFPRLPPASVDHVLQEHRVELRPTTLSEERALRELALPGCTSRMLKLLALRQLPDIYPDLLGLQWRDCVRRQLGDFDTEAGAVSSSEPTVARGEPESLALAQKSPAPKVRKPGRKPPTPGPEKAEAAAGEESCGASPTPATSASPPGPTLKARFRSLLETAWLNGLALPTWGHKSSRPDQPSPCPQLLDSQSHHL
Chain of UniProt Q7Z4R8 (Q7Z4R8 whole entry, looked up): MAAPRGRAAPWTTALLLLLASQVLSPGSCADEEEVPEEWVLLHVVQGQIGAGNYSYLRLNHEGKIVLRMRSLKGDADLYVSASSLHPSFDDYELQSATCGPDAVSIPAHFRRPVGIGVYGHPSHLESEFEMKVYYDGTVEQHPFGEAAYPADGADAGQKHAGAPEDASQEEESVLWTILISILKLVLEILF
Chain of UniProt P0DMB2 (P0DMB2 whole entry, looked up): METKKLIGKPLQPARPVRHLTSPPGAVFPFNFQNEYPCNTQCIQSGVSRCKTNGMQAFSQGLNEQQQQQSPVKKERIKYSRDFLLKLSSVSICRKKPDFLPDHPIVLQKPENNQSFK
Chain of UniProt Q1RMZ1 (Q1RMZ1 whole entry, looked up): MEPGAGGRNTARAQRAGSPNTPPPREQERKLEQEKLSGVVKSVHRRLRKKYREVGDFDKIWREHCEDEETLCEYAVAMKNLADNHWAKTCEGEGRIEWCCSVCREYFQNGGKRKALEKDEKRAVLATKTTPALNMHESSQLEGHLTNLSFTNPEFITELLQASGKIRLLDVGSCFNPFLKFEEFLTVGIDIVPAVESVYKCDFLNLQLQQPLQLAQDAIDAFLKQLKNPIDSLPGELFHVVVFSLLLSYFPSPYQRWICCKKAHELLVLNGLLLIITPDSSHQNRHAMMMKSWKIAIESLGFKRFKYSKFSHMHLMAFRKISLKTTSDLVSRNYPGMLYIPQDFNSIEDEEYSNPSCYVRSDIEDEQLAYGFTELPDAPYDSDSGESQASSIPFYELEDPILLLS
Chain of UniProt Q9H0Y0 (Q9H0Y0 whole entry, looked up): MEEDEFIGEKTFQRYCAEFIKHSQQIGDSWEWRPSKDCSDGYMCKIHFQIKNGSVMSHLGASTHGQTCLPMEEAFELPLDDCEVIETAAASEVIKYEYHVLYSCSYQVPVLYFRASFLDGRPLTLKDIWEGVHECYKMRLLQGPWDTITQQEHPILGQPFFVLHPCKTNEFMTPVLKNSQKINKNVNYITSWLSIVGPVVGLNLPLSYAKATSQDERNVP

| Target | log2 fold change (nilotinib) | log2 fold change [1] | log2 fold change (dasatinib) | log2 fold change [2] | log2 fold change [3] | log2 fold change (quisinostat) | log2 fold change (tipifarnib) | log2 fold change [4] | log2 fold change [5] | log2 fold change [6] | log2 fold change [7] | log2 fold change (vorinostat) | log2 fold change (silmitasertib) | log2 fold change [8] | log2 fold change (entospletinib) |
| --- | --- | --- | --- | --- | --- | --- | --- | --- | --- | --- | --- | --- | --- | --- | --- |
| CARNMT1 (UniProt Q8N4J0) | 0.019 | -0.016 | 0.003 | -0.019 | 0.006 | -0.173 | 0.011 | 0.004 | 0.019 | -0.023 | 0.005 | 0.027 | 0.008 | -0.028 | -0.039 |
| CDC45 isoform 3 (UniProt O75419) | -0.022 | 0.013 | -0.044 | -0.003 | 0.038 | 0.015 | -0.022 | 0.047 | 0.003 | -0.058 | -0.021 | -0.487 (active) | 0.012 | 0.015 | 0.03 |
| CEP152 (UniProt O94986) | -0.058 | 0.108 | 0.012 | -0.014 | -0.017 | -0.413 (active) | 0.02 | 0.058 | – | 0.112 | 0.025 | -0.167 | 0.039 | 0.089 | -0.04 |
| CCND3 (UniProt P30281) | -0.061 | -0.015 | -0.08 | 0.042 | 0.137 | -0.05 | -0.062 | -0.003 | – | -0.057 | – | -0.051 | 0.017 | 0.086 | 0.062 |
| CDK5RAP1 (UniProt Q96SZ6) | -0.007 | 0.002 | 0.037 | 0.019 | 0.011 | 0.049 | -0.002 | -0.004 | – | -0.013 | 0.011 | 0.036 | -0.07 | 0.016 | 0.029 |
| C15orf39 (UniProt Q6ZRI6) | 0.074 | -0.006 | -0.059 | 0.019 | 0.034 | -0.017 | -0.015 | 0.053 | – | 0.184 | – | -0.513 (active) | 0.008 | -0.025 | -0.147 |
| CEPT1 (UniProt Q9Y6K0) | -0.053 | -0.015 | -0.018 | 0.028 | 0.06 | -0.021 | -0.068 | 0.028 | -0.008 | -0.094 | -0.037 | 0.103 | -0.016 | 0.029 | -0.016 |
| BBS7 (UniProt Q8IWZ6) | -0.039 | 0.065 | -0.061 | -0.03 | 0.489 (active) | 0.06 | -0.133 | -0.044 | – | 0.14 | -0.006 | -0.354 | 0.133 | -0.015 | -0.007 |
| BCR (UniProt P11274) | 0.108 | 0.021 | 0.043 | -0.017 | -0.018 | -0.044 | -0.015 | – | 0.028 | 0.016 | 0.012 | -0.267 (active) | 0.005 | 0.001 | -0.009 |
| CDK5RAP2 (UniProt Q96SN8) | 0.024 | -0.009 | -0.002 | 0.056 | -0.015 | -0.081 | -0.011 | -0.006 | -0.104 | -0.001 | 0.042 | -0.156 | 0 | 0.026 | -0.042 |
| CDC25A (UniProt P30304) | 0.013 | -0.01 | -0.035 | -0.021 | 0.024 | 0.006 | 0.011 | 0.017 | 0.016 | 0.025 | – | -1.01 (active) | 0.084 | -0.172 | – |
| CDK1 (UniProt P06493) | -0.026 | 0.018 | -0.027 | 0.067 | -0.02 | 0.003 | 0.015 | 0.012 | 0.127 | 0.015 | 0.029 | -0.049 | – | -0.055 | 0.006 |
| CDK17 isoform 2 (UniProt Q00537) | 0.061 | 0.117 | -0.068 | 0.096 | 0.011 | -0.069 | -0.423 | -0.057 | – | 0.068 | 0.01 | 0.174 | 0.565 (active) | 0.103 | -0.162 |
| ATG10 (UniProt Q9H0Y0) | -0.064 | 0.026 | 0.043 | -0.16 | -0.068 | 0.015 | 0.125 | -0.01 | – | 0.016 | -0.032 | -0.242 (active) | 0.049 | -0.023 | 0.034 |
| ATAD1 (UniProt Q8NBU5) | 0.073 | -0.015 | 0.001 | -0.153 | 0.039 | -0.072 | -0.072 | -0.001 | 0.027 | -0.031 | -0.047 | -0.617 (active) | 0.021 | 0.002 | 0.008 |
| CAPNS1 (UniProt K7ES78) | – | – | -0.027 | – | -0.006 | 0.247 | – | -0.002 | 0.053 | -0.099 | -0.234 | -0.011 | -0.037 | 0.141 | – |
| CDCA8 (UniProt Q53HL2) | 0.03 | -0.002 | 0.012 | -0.277 | -0.011 | – | 0.046 | – | – | -0.051 | 0.066 | 0.13 | -0.093 | – | 0.112 |
| ATPSCKMT (UniProt Q6P4H8) | – | – | 0.052 | – | -0.021 | 0.018 | – | 0.001 | – | – | – | – | – | 0 | 0.105 |
| C6orf120 (UniProt Q7Z4R8) | – | – | -0.007 | – | 0.147 | – | – | – | 0.017 | 0.041 | – | 0.273 | -0.075 | – | – |
| C8orf88 (UniProt P0DMB2) | – | – | 0.07 | – | -0.134 | -0.042 | – | -0.011 | – | 0.084 | – | -0.455 (active) | 0.056 | 0.024 | – |
| BCORL1 isoform 3 (UniProt Q5H9F3) | – | – | 0.039 | – | -0.09 | 0.035 | – | 0.235 | – | -0.091 | 0.177 | -0.004 | -0.093 | 0.213 | -0.018 |
| CDC14A isoform 2 (UniProt Q9UNH5) | -0.076 | 0.07 | – | -0.001 | – | -0.174 | -0.019 | 0.083 | 0.101 | – | – | – | – | -0.11 | – |
| ATG4D (UniProt Q86TL0) | – | – | -0.037 | – | -0.57 (active) | -0.085 | – | 0.084 | – | – | – | – | – | 0.117 | 0.004 |
| CAPNS1 (UniProt U3KPR7) | -0.166 | -0.416 | – | 0.226 | – | – | 0.161 | – | -0.214 | – | – | – | – | – | – |
| BMT2 (UniProt Q1RMZ1) | 0.172 | -0.923 (active) | – | 0.134 | – | – | 0 | – | – | – | – | – | – | – | – |
| C16orf70 (UniProt Q9BSU1) | – | – | 0.042 | – | -0.091 | 0.036 | – | -0.005 | -0.001 | 0.009 | -0.013 | -0.382 (active) | 0.019 | -0.015 | -0.104 |
| CARHSP1 (UniProt H3BNU9) | -0.196 | 0.149 | – | 0.238 | – | – | 0.108 | – | -0.059 | – | – | – | – | – | – |
